Test systems include K-562 leukemia; MALME-3M melanoma; MDA-MB-231 breast; RXF 393 renal; SF-268 CNS; SF-295 CNS; SF-539 CNS; UACC-257 melanoma; M14 melanoma; HCT-15 colon; SNB-75 CNS; SNB-19 CNS; U251 CNS; PC-3 prostate; SK-MEL-5 melanoma; UACC-62 melanoma; LOX IMVI melanoma; SK-MEL-28 melanoma; SK-MEL-2 melanoma.
Holding throughout (test): NCI-60 one-dose screen, 48 h (100 = growth as untreated, 0 = no growth, -100 = all killed)
Holding throughout (details): 10 µM unless noted

SMILES strings stand for the structures. This is part of a sample that, as a whole, favours compounds with a hit. Of some 83,000 tested, about 20% had one in any assay.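 Activity criterion: percent growth below 10, measured after cells in 96-well plates were exposed to a single compound concentration for 48 hours.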 Unmarked numbers belong to inactive results. Calls of active or inactive are those of the source.

For `COc1ccc(/C=C/C(=O)c2ccc(NC(=O)CSc3nnc(-c4ccc5nc(-c6ccc(Cl)cc6)[nH]c5c4)o3)cc2)cc1`, the growth in the test with K-562 leukemia is 87.3%; in the test with MALME-3M melanoma, 93.5%; with MDA-MB-231 breast, 98.4%; in the test with RXF 393 renal it was 107%; with SF-268 CNS, 114%; with SF-295 CNS, 100%. Also, the growth was 94.3% in the test on SF-539 CNS; 110% in the test with UACC-257 melanoma; 106% with M14 melanoma; 94.9% in the test with HCT-15 colon; 98.5% in the test with SNB-75 CNS; 106% in the test with SNB-19 CNS. Moreover, the growth in the test on U251 CNS is 96%; in the test with PC-3 prostate, 82.5%; with SK-MEL-5 melanoma it was 89.7%; in the test with UACC-62 melanoma, 83.8%; in the test on LOX IMVI melanoma, 6.79% (active); in the test on SK-MEL-28 melanoma it was 113%. The growth in the test with SK-MEL-2 melanoma was 111%.

`C#Cc1nc(C2=C(C)C(O)/C(=N/O)C2)cs1` (configuration not stated): the growth with K-562 leukemia is 87.2%; in the test with MALME-3M melanoma it was 99.5%; with MDA-MB-231 breast, -28.1% (active); with RXF 393 renal it was 93.7%; in the test on SF-268 CNS, 65.3%; in the test with SF-295 CNS it was 65%. In addition, the growth in the test on SF-539 CNS is 25.5%; in the test on UACC-257 melanoma, 90.7%; in the test with M14 melanoma, 93.8%; in the test with HCT-15 colon, 88.1%; in the test with SNB-75 CNS, -85.7% (active); with SNB-19 CNS, 109%. The growth was 109% with U251 CNS; 101% in the test on PC-3 prostate; 94.9% in the test with SK-MEL-5 melanoma; 88% with UACC-62 melanoma; 111% in the test on SK-MEL-28 melanoma; 103% with SK-MEL-2 melanoma.

Consider `N#Cc1c(-c2ccc(F)cc2)nc2c(C#N)c(Nc3ccccc3)nn2c1N`, for which the growth is 99.5% with K-562 leukemia; 113% in the test on MALME-3M melanoma; 109% with MDA-MB-231 breast; 110% with RXF 393 renal; 95.3% with SF-268 CNS; 99.3% in the test on SF-295 CNS. Moreover, the growth was 97.3% in the test with SF-539 CNS; 106% in the test with UACC-257 melanoma; 109% in the test with M14 melanoma; 98.7% in the test on HCT-15 colon; 101% in the test with SNB-75 CNS; 96.3% in the test with SNB-19 CNS. The growth was 104% in the test on U251 CNS; 96.7% in the test with PC-3 prostate; 99.2% with SK-MEL-5 melanoma; 99.8% with UACC-62 melanoma; 99.8% in the test with LOX IMVI melanoma; 102% with SK-MEL-28 melanoma. The growth in the test with SK-MEL-2 melanoma was 105%.

With `CCCC(=O)NC(c1cccc(N(C)C)c1)c1cc(C)c2cccnc2c1O` (configuration not stated), the growth is 35.3% in the test with K-562 leukemia; 79.8% in the test on MALME-3M melanoma; 48.2% in the test on MDA-MB-231 breast; 82.1% with RXF 393 renal; 55.1% in the test with SF-268 CNS; 42.3% in the test on SF-295 CNS. Also, the growth in the test with SF-539 CNS is 53.9%; with UACC-257 melanoma, 90.6%; with M14 melanoma it was 49.3%; in the test on HCT-15 colon it was 24.9%; with SNB-75 CNS, 76.8%; in the test with SNB-19 CNS it was 69.3%. The growth with U251 CNS was 55.5%; in the test with PC-3 prostate it was 50.1%; with SK-MEL-5 melanoma, 62.7%; in the test with UACC-62 melanoma, 46.1%; in the test with SK-MEL-28 melanoma, 77.1%; in the test with SK-MEL-2 melanoma, 89.9%.

As for `N#Cc1nc(-c2ccccc2)oc1N1CC[C@@H](CO)C1`, the growth in the test with K-562 leukemia is 96%; with MALME-3M melanoma, 110%; with MDA-MB-231 breast, 99.1%; in the test with RXF 393 renal it was 118%; in the test with SF-268 CNS, 105%; in the test with SF-295 CNS, 97.1%. Besides, the growth in the test on SF-539 CNS was 102%; in the test with UACC-257 melanoma, 110%; in the test with M14 melanoma, 103%; in the test with HCT-15 colon, 100%; in the test with SNB-75 CNS, 98.3%; in the test on SNB-19 CNS, 94%. Besides, the growth was 103% in the test with U251 CNS; 92.2% with PC-3 prostate; 99.6% in the test with SK-MEL-5 melanoma; 92.4% in the test on UACC-62 melanoma; 101% with SK-MEL-28 melanoma; 110% with SK-MEL-2 melanoma.

Regarding `O=C1C2=C(C(=O)c3c(O)cccc31)C(c1ccco1)c1sc(=O)[nH]c1S2` (configuration not stated), the growth in the test with K-562 leukemia is 22%; in the test on MALME-3M melanoma, -92.3% (active); in the test with MDA-MB-231 breast, 8.88% (active); in the test with RXF 393 renal it was 32.5%; in the test on SF-268 CNS, 50.7%; with SF-295 CNS, -15.6% (active). The growth with SF-539 CNS is -24% (active); with UACC-257 melanoma, -28.2% (active); with M14 melanoma, -97.6% (active); in the test on HCT-15 colon, 10.8%; in the test with SNB-75 CNS it was 32.4%; in the test on SNB-19 CNS, 13.6%. The growth in the test on U251 CNS was 11.5%; with PC-3 prostate, 8.77% (active); with SK-MEL-5 melanoma, -93.4% (active); in the test with LOX IMVI melanoma it was -2.86% (active); in the test with SK-MEL-28 melanoma it was -28.8% (active); in the test with SK-MEL-2 melanoma, -7.37% (active).

For the compound `C=CCn1c(SCC(=O)c2ccc(Br)cc2)nnc1-c1c[nH]c2ccccc12`, the growth was 85.5% in the test with K-562 leukemia; 90.7% in the test on MALME-3M melanoma; 96.9% in the test on MDA-MB-231 breast; 113% with RXF 393 renal; 102% in the test on SF-268 CNS; 93.2% in the test with SF-295 CNS. In addition, the growth in the test with SF-539 CNS was 91.8%; in the test on UACC-257 melanoma, 108%; in the test on M14 melanoma, 97.4%; in the test on HCT-15 colon, 99%; in the test on SNB-75 CNS, 106%; in the test with SNB-19 CNS, 100%. The growth in the test with U251 CNS was 99.9%; in the test with PC-3 prostate, 78.3%; in the test on SK-MEL-5 melanoma, 95.9%; in the test on UACC-62 melanoma, 83.1%; in the test on SK-MEL-28 melanoma, 96.1%; in the test on SK-MEL-2 melanoma, 115%.

`O=C(c1ccc(O)cc1)C1[C@H](c2ccc(Cl)cc2)[C@@H](c2ccccc2)NC12C(=O)Nc1ccc(Cl)cc12` (some centres not stated): the growth in the test on K-562 leukemia was 28.1%; in the test with MALME-3M melanoma, 74.5%; in the test with MDA-MB-231 breast it was 48.6%; in the test on RXF 393 renal, 27.7%; with SF-268 CNS, 37.7%; in the test on SF-295 CNS it was 41.1%. Further, the growth in the test on SF-539 CNS is 66.4%; in the test on UACC-257 melanoma it was 62.9%; in the test with M14 melanoma, 47.7%; in the test with HCT-15 colon it was 28.9%; in the test with SNB-75 CNS it was 46.2%; with SNB-19 CNS, 63%. Moreover, the growth in the test on U251 CNS is 29.6%; in the test on PC-3 prostate, 24.6%; with SK-MEL-5 melanoma, 67.3%; in the test on UACC-62 melanoma, 53.6%; with LOX IMVI melanoma it was 26.8%; in the test on SK-MEL-28 melanoma it was 76.2%. In addition, in the test on SK-MEL-2 melanoma, the growth is 57%.

Source of the values: PubChem BioAssay (NCI).
